The text below walks through data of PubChem BioAssay.

One assay concerns the target Albumin (Bos taurus) (UniProt P02769). The assay can be described thus: compounds binding labelled BSA control protein – biochemical, small-molecule microarray, Alexa647 label, 635/667 nm fluorescence, artefact control for SMM control protein annotation, profiling panel (AID 1118).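 Also: score merges 667 nm emission intensity and signal-to-noise per printed compound spot.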 The following applies: BSA-A647 binding, fluorescence 635 nm, higher = more signal.
Assay [1] is described as follows: probe aXIP binding to arrayed compounds – biochemical, NeuroSMM set, 635/667 nm fluorescence, primary screen (AID 1119).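 Also: probe is the protein aXip251-270 applied at 1 µg/mL to compound-printed slides; binding of probe to printed compounds measured as 667 nm fluorescence plus signal to noise.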 The following applies: small-molecule microarray, higher = more signal, called active from +8 up or from −8 down.
Assay [2] is described as follows: probe aNOTCH3 binding on compound microarray – biochemical, small-molecule microarray, 635/667 nm fluorescence, primary screen (AID 1120).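 Also: probe is a biotin-tagged antibody raised against NOTCH3 rather than NOTCH3 protein; score merges spot fluorescence near 667 nm with spot signal to noise.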 The conditions noted are these: higher = more signal.
A short description of assay [3]: probe aNOTCH2 binding on compound microarray – biochemical, small-molecule microarray, 635/667 nm fluorescence, primary screen (AID 1121).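 Also: score merges feature fluorescence read at 667 nm with its signal to noise.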 The conditions noted are these: higher = more signal.
Assay [4] has as its target Carbonic anhydrase 2 (Homo sapiens) (UniProt P00918). The assay can be described thus: compounds binding carbonic anhydrase 2 – biochemical, small-molecule microarray, Alexa647-labelled CAII, profiling panel (AID 1122). The following applies: CAII-A647 binding fluorescence, higher = more signal.
Assay [5] can be described thus: COS7 lysate on small-molecule microarray, probe aHis, 635 nm (AID 1123).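 Also: z-score combines 667nm fluorescence intensity with signal-to-noise per printed compound spot.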 The following applies: COS7 cell lysate, fluorescence, higher = more signal.
The nature of assay [6]: probe aLAP1 signal on lysate-treated microarray – cell lysate, small-molecule microarray, COS7 lysate, primary screen (AID 1124).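 Also: lysate comes from COS7 cells expressing LAP1 and is applied at 0.3 µg/mL; score merges spot fluorescence near 667 nm with signal-to-noise over triplicate slides.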 The conditions noted are these: probe aLAP1, fluorescence, higher = more signal.
In another assay the test system is Sam68 (KHDRBS1). Nature of the assay: compounds binding KHDRBS1 protein – biochemical, small-molecule microarray, 635 nm fluorescence, primary screen (AID 1125).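 Also: score merges 667 nm channel intensity with signal to noise over triplicate slides.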 The conditions noted are these: higher = more signal.
Assay [7] relates to Chordin-like protein 2 (CHRDL2). Nature of the assay: compounds binding chordin-like 2 – biochemical, small-molecule microarray, 635 nm fluorescence, primary screen (AID 1126).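 Also: printed compound slides probed with Chrdl2 protein at 4 µg/mL for 1 h at 4 C; score merges 667 nm emission intensity with signal to noise over three replicate slides.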 The conditions noted are these: fluorescence 635 nm, higher = more signal.
Assay [8] concerns the target Concanavalin-A (Canavalia ensiformis) (UniProt P02866). Nature of the assay: compounds binding concanavalin A lectin – biochemical, small-molecule microarray, Alexa647 label, 635 nm, artefact control for SMM control protein annotation, primary screen (AID 1127).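 Also: z combines 667 nm emission intensity with signal-to-noise across three replicate slides.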 The conditions noted are these: ConA-A647 binding fluorescence, higher = more signal.
Assay [9] can be described thus: compounds binding Alexa647 anti-His antibody – biochemical, small-molecule microarray, 635 nm fluorescence, artefact control for SMM control protein annotation, primary screen (AID 1128).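 Also: score merges feature fluorescence with signal-to-noise for each printed compound spot.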 The conditions noted are these: higher = more signal.
Assay [10] relates to Human papillomavirus type 1a E7 protein (residues 1-88). The assay can be described thus: HPV1a E7 small-molecule binders, primary screen, biochemical, small-molecule microarray, residues 1-88, 635 nm (AID 1129). The conditions noted are these: small-molecule microarray binding, fluorescence 635 nm; higher = more signal.
The target in assay [11] is Focal adhesion kinase 1 (Homo sapiens) (UniProt Q05397). Nature of the assay: PTK2 protein binding on printed compound slides – biochemical, small-molecule microarray, 635/667 nm fluorescence, BSA, DTT, primary screen (AID 1130).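 Also: composite of spot emission at 667 nm and signal to noise over triplicate slides.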 The following applies: 635 nm fluorescence, higher = more signal.
Assay [12] concerns Fibrinogen (Alexa647-labelled). Nature of the assay: Alexa647-fibrinogen binding to printed small molecules – biochemical, small-molecule microarray, 635/667 nm fluorescence, artefact control for SMM control-protein annotation, profiling panel (AID 1131).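 Also: z-score merges 667 nm fluorescence with per-spot signal-to-noise over triplicate slides.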 The conditions noted are these: fibrinogen-A647 binding fluorescence, higher = more signal.
In assay [13] the target is Follistatin (Homo sapiens) (UniProt P19883). The assay can be described thus: FST protein binding to printed compounds – biochemical, small-molecule microarray, 635/667 nm fluorescence, primary screen (AID 1132). The conditions noted are these: 635 nm fluorescence, higher = more signal.
The target of assay [14] is Fibroblast growth factor 2 (Homo sapiens) (UniProt P09038). The assay can be described thus: basic fibroblast growth factor binding to printed compounds – biochemical, small-molecule microarray, 635/667 nm fluorescence, primary screen (AID 1133). The conditions noted are these: FGF2, fluorescence 635/667, higher = more signal.
Assay [15] is described as follows: JC-1 mitochondrial potential readout, lung cancer cells – cell-based, A549, JC-1 fluorescence, basal, 24 h, 100 nL, profiling panel (AID 1138).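 Also: A549 lung adenocarcinoma cells under basal conditions with no added stimulus; test concentration not given here.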 The following applies: higher = more signal.
The next assay deals with Lefty1. The assay can be described thus: Lefty1 protein binding to printed compounds – biochemical, small-molecule microarray, 635/667 nm fluorescence, primary screen (AID 1139). The conditions noted are these: fluorescence 635/667, higher = more signal.
For assay [16], the system named is wheat germ agglutinin (Triticum aestivum), Alexa647-labelled. Nature of the assay: Alexa647-WGA lectin binding to printed small molecules – biochemical, small-molecule microarray, 635/667 nm fluorescence, artefact control for SMM control-protein annotation, profiling panel (AID 1140).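 Also: score merges 667 nm feature emission with signal to noise over triplicate slides.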 The following applies: WGA-A647 binding, 635 nm fluorescence, higher = more signal.

Assay [17] deals with Luciferin 4-monooxygenase (Photinus pyralis) (UniProt P08659). The assay can be described thus: inhibition of purified Photinus pyralis luciferase – biochemical, luminescence, purified enzyme, 2006 set, primary screen (AID 1141).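 Also: cell-free assay with purified firefly luciferase at 100 ng per well in PBS; test concentration not given here.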 The following applies: purified firefly luciferase, SteadyGlo luminescence, 30 min; higher = more signal, called active from +8 up or from −8 down.

Active and inactive are the calls of the source.

Fibroblast growth factor 2 (Homo sapiens), sequence (P09038 whole entry, looked up): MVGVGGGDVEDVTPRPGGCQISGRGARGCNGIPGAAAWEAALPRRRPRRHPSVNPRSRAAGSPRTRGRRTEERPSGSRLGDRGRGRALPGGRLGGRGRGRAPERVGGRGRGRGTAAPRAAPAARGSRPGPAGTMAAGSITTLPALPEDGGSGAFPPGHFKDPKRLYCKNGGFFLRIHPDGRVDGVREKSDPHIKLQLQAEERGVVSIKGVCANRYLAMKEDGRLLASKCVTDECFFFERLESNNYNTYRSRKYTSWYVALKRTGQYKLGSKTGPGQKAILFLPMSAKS
Luciferin 4-monooxygenase (Photinus pyralis), sequence (P08659 whole entry, looked up): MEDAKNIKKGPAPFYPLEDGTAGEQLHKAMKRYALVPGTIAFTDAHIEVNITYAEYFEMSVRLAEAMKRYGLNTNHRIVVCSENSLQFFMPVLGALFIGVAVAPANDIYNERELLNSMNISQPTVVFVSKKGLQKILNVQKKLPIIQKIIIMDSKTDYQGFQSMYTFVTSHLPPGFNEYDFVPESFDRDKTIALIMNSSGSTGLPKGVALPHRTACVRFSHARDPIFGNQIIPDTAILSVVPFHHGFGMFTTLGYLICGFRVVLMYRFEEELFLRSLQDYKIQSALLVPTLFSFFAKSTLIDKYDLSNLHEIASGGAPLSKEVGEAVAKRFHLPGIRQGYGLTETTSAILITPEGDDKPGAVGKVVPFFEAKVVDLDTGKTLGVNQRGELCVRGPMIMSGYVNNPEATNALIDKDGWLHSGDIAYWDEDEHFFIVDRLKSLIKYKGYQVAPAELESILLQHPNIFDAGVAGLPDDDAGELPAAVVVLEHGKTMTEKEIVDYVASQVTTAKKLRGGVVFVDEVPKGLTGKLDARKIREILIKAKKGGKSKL
Follistatin (Homo sapiens), sequence (P19883 whole entry, looked up): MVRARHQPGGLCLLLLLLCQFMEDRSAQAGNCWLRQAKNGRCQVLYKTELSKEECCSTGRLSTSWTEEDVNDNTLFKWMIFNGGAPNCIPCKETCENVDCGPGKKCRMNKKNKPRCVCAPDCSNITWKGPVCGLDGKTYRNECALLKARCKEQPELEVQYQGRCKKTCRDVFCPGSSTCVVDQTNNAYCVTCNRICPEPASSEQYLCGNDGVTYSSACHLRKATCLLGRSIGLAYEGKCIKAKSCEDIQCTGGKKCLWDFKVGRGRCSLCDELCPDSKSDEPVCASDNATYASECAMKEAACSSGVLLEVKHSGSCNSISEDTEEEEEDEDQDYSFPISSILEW
Concanavalin-A (Canavalia ensiformis), sequence (P02866 whole entry, looked up): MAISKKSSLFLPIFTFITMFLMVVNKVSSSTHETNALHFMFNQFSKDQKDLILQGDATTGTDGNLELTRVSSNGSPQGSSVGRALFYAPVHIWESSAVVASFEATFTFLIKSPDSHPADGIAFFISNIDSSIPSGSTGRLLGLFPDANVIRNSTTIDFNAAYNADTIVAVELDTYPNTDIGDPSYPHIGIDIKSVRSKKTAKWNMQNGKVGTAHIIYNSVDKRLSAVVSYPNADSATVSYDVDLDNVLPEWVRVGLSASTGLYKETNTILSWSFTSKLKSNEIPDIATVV
Focal adhesion kinase 1 (Homo sapiens), sequence (Q05397 whole entry, looked up): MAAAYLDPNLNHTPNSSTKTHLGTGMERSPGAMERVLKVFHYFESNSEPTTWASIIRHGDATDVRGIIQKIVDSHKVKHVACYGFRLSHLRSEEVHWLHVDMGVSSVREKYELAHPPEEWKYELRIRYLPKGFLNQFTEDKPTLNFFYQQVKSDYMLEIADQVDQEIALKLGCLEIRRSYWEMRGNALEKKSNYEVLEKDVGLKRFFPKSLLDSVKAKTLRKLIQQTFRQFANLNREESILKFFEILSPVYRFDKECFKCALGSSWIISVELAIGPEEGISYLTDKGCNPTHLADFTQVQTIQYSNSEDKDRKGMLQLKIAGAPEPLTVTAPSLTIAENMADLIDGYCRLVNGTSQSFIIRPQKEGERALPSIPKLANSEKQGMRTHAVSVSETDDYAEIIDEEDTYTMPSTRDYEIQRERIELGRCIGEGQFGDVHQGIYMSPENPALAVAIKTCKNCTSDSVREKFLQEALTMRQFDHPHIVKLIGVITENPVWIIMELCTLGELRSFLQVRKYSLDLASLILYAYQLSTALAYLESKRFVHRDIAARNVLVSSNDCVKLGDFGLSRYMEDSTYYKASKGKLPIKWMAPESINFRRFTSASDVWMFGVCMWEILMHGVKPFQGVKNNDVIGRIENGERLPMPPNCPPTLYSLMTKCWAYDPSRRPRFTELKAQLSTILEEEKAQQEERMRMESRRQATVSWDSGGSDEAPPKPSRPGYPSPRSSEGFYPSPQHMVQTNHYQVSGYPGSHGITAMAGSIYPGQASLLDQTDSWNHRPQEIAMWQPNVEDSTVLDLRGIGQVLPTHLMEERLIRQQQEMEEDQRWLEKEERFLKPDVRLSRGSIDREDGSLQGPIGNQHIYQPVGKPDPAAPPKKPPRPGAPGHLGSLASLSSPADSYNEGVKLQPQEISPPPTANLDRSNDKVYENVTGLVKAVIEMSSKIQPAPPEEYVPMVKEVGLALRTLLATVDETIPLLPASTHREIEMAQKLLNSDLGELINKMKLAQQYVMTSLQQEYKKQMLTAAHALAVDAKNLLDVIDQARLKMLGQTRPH
Albumin (Bos taurus), sequence (P02769 whole entry, looked up): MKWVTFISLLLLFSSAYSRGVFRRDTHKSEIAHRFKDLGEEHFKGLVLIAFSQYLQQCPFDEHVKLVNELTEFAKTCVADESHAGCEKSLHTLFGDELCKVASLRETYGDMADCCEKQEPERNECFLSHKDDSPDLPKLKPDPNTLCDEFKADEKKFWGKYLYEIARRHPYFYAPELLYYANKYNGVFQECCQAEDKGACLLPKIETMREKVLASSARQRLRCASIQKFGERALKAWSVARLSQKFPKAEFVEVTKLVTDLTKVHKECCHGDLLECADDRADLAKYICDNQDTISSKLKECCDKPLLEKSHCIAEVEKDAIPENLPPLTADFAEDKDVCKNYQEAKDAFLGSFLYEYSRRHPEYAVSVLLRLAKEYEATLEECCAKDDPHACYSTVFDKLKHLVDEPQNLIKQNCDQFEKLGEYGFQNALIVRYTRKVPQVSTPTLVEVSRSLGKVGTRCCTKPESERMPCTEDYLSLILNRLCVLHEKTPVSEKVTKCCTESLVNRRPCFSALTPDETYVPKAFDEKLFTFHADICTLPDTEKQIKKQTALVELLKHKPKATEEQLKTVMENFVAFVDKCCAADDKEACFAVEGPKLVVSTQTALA

`CCCCN1CC=CC23O[C@@H]4/C=C\CCCOC(=O)C4[C@H]2C(=O)N(C(C)CO)[C@@H]3C1=O` (stereo not given in full): the composite z-score with Albumin (Bos taurus) is 0.962; in assay [2], -0.222; in [3], -0.151; in [4] it was 0.839; in assay [5], 0.296; in assay [6], 0.203. Also, the composite z-score in the assay with Sam68 (KHDRBS1) is -0.296; in [7], 0.112; in assay [8], -1.23; in assay [9] it was -1.02; in [10], -0.582; in assay [11], -0.56. The composite z-score in assay [12] was 0.347; in assay [13], -0.446; in [14] it was -0.38; in the assay on Lefty1, -0.291; in [16], -0.362. In addition, the composite Z-score in assay [1] is 0.727 (inactive). Moreover, the z-score was 0.532 in [15] and -0.315 (inactive) in assay [17].
As to `O=C1OCCC=C[C@H]2OC34C=CCN(CCN5CCOCC5)C(=O)[C@H]3N(CCO)C(=O)[C@@H]4C12` (stereo not given in full), the composite z-score was -0.188 with Albumin (Bos taurus); 0.16 in assay [2]; -0.202 in assay [3]; 0.72 in [4]; -0.219 in assay [5]; -0.193 in assay [6]. Besides, the composite z-score with Sam68 (KHDRBS1) is -1.08; in [7], 0.112; in assay [8] it was -0.916; in [9], 1.07; in assay [10] it was -0.793; in assay [11] it was -0.379. Besides, the composite z-score in [12] worked out at 0.236; in assay [13] it was 1.11; in assay [14] it was 0.785; in the assay with Lefty1 it was 0.648; in assay [16] it was 0.418. Besides, in assay [1], the composite Z-score is -0.7 (inactive). Besides, the z-score is -0.849 in assay [15] and -0.0527 (inactive) in assay [17].
On to `[N-]=[N+]=NCc1ccccc1[C@@H]1OC(c2ccc(OCCCO)cc2)=N[C@]1(Cc1ccccc1N=[N+]=[N-])C(N)=O`, for which the composite z-score came to 0.825 with Albumin (Bos taurus); 0.473 in [2]; 0.299 in [3]; 0.715 in assay [4]; 2.8 in [5]; 0.202 in [6]. Further, the composite z-score with Sam68 (KHDRBS1) was 1.3; in [7] it was -0.124; in assay [8], 1.12; in [9], 1.81; in [10], 1.26; in [11], 0.73. Besides, the composite z-score in [12] is 1.01; in assay [13] it was 1.28; in assay [14], 0.853; with Lefty1, -0.173; in assay [16], 1.31. Besides, the composite Z-score in [1] was 0.0773 (inactive). For the same compound, the z-score was 0.737 in [15] and -3.4 (inactive) in assay [17].
`C=CCC(OC(C)=O)[C@@H]1[C@@H](N(Cc2cc3ccccc3o2)C(=O)c2cccc3ccccc23)c2cc(OCCCO)ccc2N1C(=O)Cc1ccc2ccccc2c1` (stereo not given in full): the composite z-score was 0.398 in the assay with Albumin (Bos taurus); 0.0496 in assay [2]; -0.0928 in assay [3]; 0.0704 in assay [4]; 0.256 in [5]; 0.0592 in assay [6]. In addition, the composite z-score was -0.301 in the assay on Sam68 (KHDRBS1); 0.16 in assay [7]; 0.106 in assay [8]; 0.166 in assay [9]; -0.273 in assay [10]; -0.0768 in assay [11]. For the same compound, the composite z-score was 0.571 in [12]; 0.416 in assay [13]; 0.439 in assay [14]; -0.0817 in the assay with Lefty1; -0.157 in assay [16]. For the same compound, the composite Z-score in assay [1] was 0.182 (inactive). In addition, the results for the z-score in assay [15] and in assay [17] were -0.274 and 0.209 (inactive), respectively.
Consider `CC(c1ccccc1)C(O)C1C=CC2C(=O)N(c3ccccc3)C(=O)C2N1Nc1ccccc1F` (stereo not given), for which the composite z-score with Albumin (Bos taurus) was 0.687; in assay [2], 0.0522; in [3], -0.0483; in assay [4] it was 0.697; in assay [5], 2.21; in assay [6] it was 0.504. Besides, the composite z-score in the assay on Sam68 (KHDRBS1) is 1.17; in [7] it was -0.474; in assay [8] it was 0.77; in assay [9], 1.35; in assay [10], 1.2; in [11], 0.583. For the same compound, the composite z-score was 0.994 in assay [12]; 0.473 in assay [13]; -0.645 in [14]; 0.226 in the assay on Lefty1; 0.439 in assay [16]. In addition, the composite Z-score in assay [1] was 0.0197 (inactive). For the same compound, the z-score was -0.673 in assay [15] and 1.94 (inactive) in [17].
`C=CCOC(=O)[C@@H]1[C@H]2C(=O)O[C@H](c3ccccc3)[C@H](c3ccccc3)N2[C@H](c2ccc(OCCOC(=O)[C@H]3C[C@H]4C(=O)N[C@@H](Cc5ccccc5)C(=O)N4[C@H]3c3ccc(O)cc3)cc2)[C@@]12C(=O)Nc1ccc(I)cc12`: the composite z-score with Albumin (Bos taurus) was -0.893; in assay [2], 0.0092; in assay [3] it was 0.27; in [4], 0.554; in [5], 0.931; in assay [6], 1.17. In addition, the composite z-score stood at 1.29 with Sam68 (KHDRBS1); 1.12 in assay [7]; 1.16 in assay [8]; 1.77 in assay [9]; 1.19 in assay [10]; 0.0087 in assay [11]. The composite z-score turned out to be 0.521 in [12]; 1.36 in [13]; 1.39 in assay [14]; 1.32 in the assay on Lefty1; 0.815 in assay [16]. Further, in assay [1], the composite Z-score is 1.43 (inactive). For the same compound, the z-score in assay [15] is -1.55; in assay [17], -1.79 (inactive).
Regarding `NC(=O)NCC#Cc1ccc2c(c1)[C@]1(C(=O)N2)[C@H](C(=O)NC[C@H](O)c2ccccc2)[C@H]2C(=O)O[C@H](c3ccccc3)[C@H](c3ccccc3)N2[C@@H]1c1ccccc1OCCO`, the composite z-score with Albumin (Bos taurus) is 0.308; in assay [2], -0.0003; in assay [3], -0.164; in [4] it was 0.539; in assay [5], 1.54; in assay [6] it was 0.564. Besides, the composite z-score was 0.854 with Sam68 (KHDRBS1); -0.769 in assay [7]; 0.913 in assay [8]; 0.441 in [9]; 1.18 in assay [10]; 0.32 in assay [11]. For the same compound, the composite z-score in assay [12] amounted to 0.946; in assay [13], 1.05; in assay [14], 0.54; in the assay on Lefty1 it was 0.28; in [16], 0.25. For the same compound, the composite Z-score in [1] is 0.15 (inactive). The values for the z-score in assay [15] and in assay [17] were -1.17 and 0.649 (inactive), respectively.
